Measured values published in ChEMBL document CHEMBL1201862, “PubChem BioAssay data set” (2004).
Several values for one entry are separate records, joined by “and”; a condition that tells them apart may be missing. Equal entries are not always repeated. Among all 75,000 compounds or so, about 5,700 (7.6%) were called active. Roughly 7% stayed inconclusive and do not appear here. The calls are words filed in the database; no cut-off is given here. The sample as a whole holds a higher share of actives than the screen did.

target: T1, 3-hydroxyacyl-CoA dehydrogenase type-2 (Homo sapiens) (UniProt Q99714); experiment: qHTS Assay for Inhibitors of HSD17B4, hydroxysteroid (17-beta) dehydrogenase 4.; assay type: functional
T1 sequence (whole entry): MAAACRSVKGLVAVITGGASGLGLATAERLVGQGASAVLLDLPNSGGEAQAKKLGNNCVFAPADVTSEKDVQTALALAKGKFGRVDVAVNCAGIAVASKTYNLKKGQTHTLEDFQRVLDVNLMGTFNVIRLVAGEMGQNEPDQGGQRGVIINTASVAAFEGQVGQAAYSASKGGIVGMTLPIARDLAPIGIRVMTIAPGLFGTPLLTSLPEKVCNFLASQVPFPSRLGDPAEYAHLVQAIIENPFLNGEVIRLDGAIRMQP

| SMILES | Potency |
| --- | --- |
| O=C(O)c1cc(-c2ccc(F)cc2F)ccc1O | 31.6 µM (active) and 12.6 µM (active) |
| Cc1c(OCC(=O)OC(C)C)ccc2c3c(c(=O)oc12)CCC3 | inactive |
